Source: PubChem BioAssay (Tox21)
Records with an inconclusive call do not appear. Where a call stands in place of a potency, no number is given. Active and inactive are the calls of the source. Calls come from the whole dose curve; as a rule, active = well fitted curve in the direction sought with a large enough effect in the repeat runs; inconclusive = weak or mixed curves; inactive = no such curve, though single readings can be large; an effect the other way counts as inactive or inconclusive.

assay: qHTS assay to identify small molecule agonists of the retinoic acid receptor (RAR) signaling pathway (AID 1159553); conditions: C3RL4 RARE luciferase reporter, agonist, 6 h; series mostly up to 73.3 µM; note: potency is the fitted concentration of half-maximal effect
In short: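 C3RL4 RARE-luciferase cells were seeded at 1,000/well and grown overnight at 37 C, then exposed to compounds for 6 hr at 37 C, 5% CO2. Luciferase reagent was added and luminescence was read after 30 min at room temperature.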

Q: With `C#CCOC(=O)[C@@H](C)Oc1ccc(Oc2ncc(Cl)cc2F)cc1` as the molecule, how does the Potency read?
A: inactive

Q: Which Potency does the source give for `O=C(O)C(c1ccc(Cl)cc1)c1ccc(Cl)cc1` here?
A: inactive

Q: Which Potency does the source give for `O=C(Nc1ccccc1)OCC(CN1CCCCC1)OC(=O)Nc1ccccc1` (stereo not drawn) here?
A: inactive

Q: With `CCCCCCCCCCCCC(=O)O` as the molecule, how does the Potency read?
A: inactive

Q: Which Potency does the source give for `CCOC(=O)C1=NN(c2ccccc2)C(=O)C1` here?
A: inactive

Q: With `CCCCOC(O)CC` (stereo not drawn) as the molecule, how does the Potency read?
A: inactive

Q: Which Potency does the source give for `CC(=O)/C=C/C1C(C)=CCCC1(C)C` (stereo not drawn) here?
A: inactive

Q: Which Potency does the source give for `CC[C@H](C)[C@@H](C(=O)O)n1sc2ccccc2c1=O` here?
A: inactive

Q: Which Potency does the source give for `CCOc1nc2cccc(C(=O)O)c2n1Cc1ccc(-c2ccccc2-c2nn[nH]n2)cc1` here?
A: inactive

Q: For `O=C1CCCCCO1`, which Potency is on record?
A: inactive

Q: For `COc1ccc([C@@H]2Sc3ccccc3N(CCN(C)C)C(=O)[C@@H]2OC(C)=O)cc1`, which Potency is on record?
A: inactive

Q: For `O=C(O)c1cn(C2CC2)c2cc(Cl)c(F)cc2c1=O`, which Potency is on record?
A: inactive

Q: Which Potency does the source give for `C[C@@H](C1=C(CCN(C)C)Cc2ccccc21)c1ccccn1` here?
A: inactive

Q: For `CCOc1ccc2[nH]cc(C(=O)NCc3ccccc3)c(=O)c2n1`, which Potency is on record?
A: inactive

Q: Which Potency does the source give for `O=S1(=O)N=C(O)c2ccccc21` here?
A: inactive

Q: Which Potency does the source give for `CC(=O)Nc1ccc(/C=N/NC(N)=S)cc1` here?
A: inactive

Q: For `CC(C)(C)c1ccc(OCC2CO2)cc1` (stereo not drawn), which Potency is on record?
A: 12.4 µM (active)

Q: For `CC(C)NCC(O)c1cc(O)cc(O)c1` (stereo not drawn), which Potency is on record?
A: inactive

Q: With `CCCCCCCCCC(=O)OCC` as the molecule, how does the Potency read?
A: inactive

Q: With `N#Cc1c(F)cccc1F` as the molecule, how does the Potency read?
A: inactive

Q: With `CC(C)(C)C1CCCCC1O` (stereo not drawn) as the molecule, how does the Potency read?
A: inactive

Q: For `CCCCCc1ccc(N)cc1`, which Potency is on record?
A: inactive

Q: Which Potency does the source give for `CCCCCCCCCCCCCCC1CO1` (stereo not drawn) here?
A: inactive

assay: qHTS assay to identify small molecule antagonists of the estrogen related receptor signaling pathway with the pleiotropic PPARgamma coactivator (PGC) cell viability counter screen (AID 1224822); conditions: ERR/PGC reporter cell line viability counter screen; series mostly up to 46.1 µM
In short: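 PGC/ERR cells rested 6 h, then compound-treated 17.5 h at 37 C. CellTiter-Fluor added for 30 min at 37 C, viability measured by fluorescence intensity.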

Q: With `CC(C)NCC(O)COc1ccc(CC(N)=O)cc1` (stereo not drawn) as the molecule, how does the outcome read?
A: inactive

Q: With `COc1ccc([C@@H]2Sc3ccccc3N(CCN(C)C)C(=O)[C@@H]2OC(C)=O)cc1` as the molecule, how does the outcome read?
A: inactive

Q: For `O=C(O)/C=C/c1cnc[nH]1`, which outcome is on record?
A: inactive

Q: Which outcome does the source give for `CC(C)NCC(O)c1cc(O)cc(O)c1` (stereo not drawn) here?
A: inactive

assay: qHTS assay to identify small molecule antagonists of the estrogen related receptor (ERR) signaling pathway from Tox21 library - cell viability counter screen (AID 1224834); conditions: ERR reporter cells viability, CellTiter-Fluor, 17.5 h; series mostly up to 92.4 µM; note: nearly all actives have a fitted effect of over 30% in size
In short: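 ERR reporter cells, 2,000 per well, rested 6 h, then exposed to compound in DMSO for 17.5 hours at 37 C. Viability read as fluorescence after 30 min with CellTiter-Fluor.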

Q: For `C#CCOC(=O)[C@@H](C)Oc1ccc(Oc2ncc(Cl)cc2F)cc1`, which Potency is on record?
A: inactive

Q: With `O=C(O)C(c1ccc(Cl)cc1)c1ccc(Cl)cc1` as the molecule, how does the Potency read?
A: inactive

Q: With `CCCCOC(=O)c1ccccc1C(=O)OCC(CC)CCCC` (stereo not drawn) as the molecule, how does the Potency read?
A: inactive

Q: With `CC(=O)[C@@]1(O)CC[C@H]2[C@@H]3C[C@H](C)C4=CC(=O)CC[C@]4(C)[C@H]3CC[C@@]21C` as the molecule, how does the Potency read?
A: inactive

Q: For `CC(C)NCC(O)COc1ccc(CC(N)=O)cc1` (stereo not drawn), which Potency is on record?
A: inactive

Q: Which Potency does the source give for `O=C(Nc1ccccc1)OCC(CN1CCCCC1)OC(=O)Nc1ccccc1` (stereo not drawn) here?
A: inactive

Q: Which Potency does the source give for `CCCCCCCCCCCCC(=O)O` here?
A: inactive

Q: Which Potency does the source give for `c1ccc(CNCc2ccccc2)cc1` here?
A: inactive

Q: With `CC(=O)/C=C/C1C(C)=CCCC1(C)C` (stereo not drawn) as the molecule, how does the Potency read?
A: inactive

Q: Which Potency does the source give for `CC[C@H](C)[C@@H](C(=O)O)n1sc2ccccc2c1=O` here?
A: inactive

Q: For `CCOc1nc2cccc(C(=O)O)c2n1Cc1ccc(-c2ccccc2-c2nn[nH]n2)cc1`, which Potency is on record?
A: inactive

Q: For `O=C1CCCCCO1`, which Potency is on record?
A: inactive

Q: Which Potency does the source give for `CCN(CC)CCc1nc(-c2ccccc2)no1` here?
A: inactive

Q: Which Potency does the source give for `O=C(O)/C=C/c1cnc[nH]1` here?
A: inactive

Q: For `O=C(O)c1cn(C2CC2)c2cc(Cl)c(F)cc2c1=O`, which Potency is on record?
A: inactive

Q: For `CC(C)=CCCC(C)CC=O` (stereo not drawn), which Potency is on record?
A: inactive

Q: Which Potency does the source give for `CNS(=O)(=O)Cc1ccc2[nH]cc(CCN(C)C)c2c1` here?
A: inactive

Q: Which Potency does the source give for `CC(=O)Nc1ccc(/C=N/NC(N)=S)cc1` here?
A: inactive

Q: For `CC(C)(C)c1ccc(OCC2CO2)cc1` (stereo not drawn), which Potency is on record?
A: inactive

Q: Which Potency does the source give for `CC(Cc1cccc(C(F)(F)F)c1)NCCOC(=O)c1ccccc1` (stereo not drawn) here?
A: inactive

Q: For `Nc1ccc(C(=O)Nc2ccccc2N)cc1`, which Potency is on record?
A: inactive

Q: Which Potency does the source give for `CN(C)CCCNCCCN` here?
A: inactive

Q: With `CC(C)(C)c1ccc(S)cc1` as the molecule, how does the Potency read?
A: inactive

Q: With `CC(C)NCC(O)c1cc(O)cc(O)c1` (stereo not drawn) as the molecule, how does the Potency read?
A: inactive

Q: Which Potency does the source give for `N#Cc1c(F)cccc1F` here?
A: inactive

Q: For `CCCCCc1ccc(N)cc1`, which Potency is on record?
A: inactive
